Test results reported in PubChem BioAssay (NCI).
About 79,000 compounds went through this panel and 15% of them were active in at least one assay; those are over-represented in the sample as a whole. Unmarked numbers belong to inactive results. Activity calls are given as the source filed them. Rule as the data show it: active = growth inhibition above about 70%; inactive = the rest. Where a SMILES comes first, the peptide text is derived from it. [ ]: non-standard residue; d: D form. The star is where a group is joined. ξ: configuration not given here. ξD = NC(CC(=O)O)C(=O)O; Boc = CC(C)(C)OC(=O)*; Aib = CC(C)(N)C(=O)O; OtBu = CC(C)(C)O*

Experiments:
[1] = NCI Yeast Anticancer Drug Screen. Data for the rad50 strain (AID 155);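 also: 0% = growth of vehicle-only cultures of the same strain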; settings: S. cerevisiae rad50 strain growth inhibition; at 50.0 µM; hits give high values
Method in brief: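 Relative growth inhibition (compound vs vehicle) was measured in yeast with a defined repair-gene alteration.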

[2] = NCI Yeast Anticancer Drug Screen. Data for the mec2-1 strain (AID 157); settings: S. cerevisiae mec2-1 strain, at 50.0 µM, hits give high values
Method in brief: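 Using mec2-1 yeast: add compound, measure growth, express inhibition versus vehicle-treated cultures.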

[3] = NCI Yeast Anticancer Drug Screen. Data for the sgs1 mgt1 strain (AID 161);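 also: 0% = growth of cultures given vehicle only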; settings: S. cerevisiae sgs1 mgt1 strain, at 50.0 µM, hits give high values
Method in brief: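 Compounds are added to genetically altered yeast, and growth is compared with cultures given vehicle alone to give percent inhibition.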

[4] = NCI Yeast Anticancer Drug Screen. Data for the cln2 rad14 strain (AID 165);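 also: 0% = growth equal to vehicle treated cultures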; settings: S. cerevisiae cln2 rad14 strain, at 50.0 µM, hits give high values
Method in brief: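 Yeast strain cln2 rad14, bearing defects in cell cycle control and DNA repair, serves as the test system; values reflect growth inhibition compared with vehicle.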

[5] = NCI Yeast Anticancer Drug Screen. Data for the bub3 strain (AID 167); settings: S. cerevisiae bub3 mutant strain, at 50.0 µM, hits give high values
Method in brief: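 Screening used yeast with an engineered genetic alteration affecting cell cycle control. Compound-exposed cultures were compared with vehicle cultures, and reduced growth was taken as inhibition.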

[6] = NCI Yeast Anticancer Drug Screen. Data for the mlh1 rad18 strain (AID 175); settings: S. cerevisiae mlh1 rad18 strain growth inhibition; at 50.0 µM; hits give high values
Method in brief: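 Steps: expose repair-defective yeast to compound; measure growth; express inhibition against vehicle-treated controls.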

| Structure (SMILES) | growth inhibition [1] | growth inhibition [2] | growth inhibition [3] | growth inhibition [4] | growth inhibition [5] | growth inhibition [6] |
| --- | --- | --- | --- | --- | --- | --- |
| CCc1cc2c(oc3c4ccccc4ccc23)c(=O)[nH]1 | -8.95% | -12.6% | -15.7% | -14.3% | -25.4% | -7.55% |
| COc1cc2c(cc1OC)C1(c3ccccc3)ON=C(c3ccccc3)N1CS2 (stereo unspecified) | -14.1% | -12.4% | 8.95% | -32.4% | -7.05% | -11.1% |
| O=C(C[n+]1cccc(CO)c1)c1ccc(-c2ccc(C(=O)C[n+]3cccc(CO)c3)cc2)cc1 | 22.8% | 5.35% | 31.7% | -4.7% | -1.7% | 11.7% |
| CCOC(=O)c1[nH]c(C(=O)O)c(C(=O)OCC)c1C | 7.3% | 3.7% | 4.85% | -12.8% | -5.3% | -10.1% |
| C/C(=N\NC(=S)NC(C)C)c1nc2ncccc2[nH]1 | -14.5% | -17.6% | -56.6% | -28.8% | 17.5% | -25.8% |
| COc1cc2c(c(OC)c1OC)C(=O)[C@H]1OC(=O)N[C@@H]21 | 8% | 3.05% | 5.2% | 2.1% | 12.9% | -32% |
| O=C(O)/C=C/C(O)C1CCCCC1 (stereo unspecified) | -31.1% | -8.35% | -0.95% | -23.1% | 1.05% | -4.65% |
| C=C(C)S(=O)(=O)c1ccc(C)cc1 | 11.3% | -16.4% | -5.7% | -15.3% | 12% | 11.8% |
| COc1ccccc1NC(=O)C(=O)C(c1cnc2ccc([N+](=O)[O-])cc2n1)[N+](=O)[O-] (stereo unspecified) | 16.2% | -3.4% | 6.3% | 18.5% | 7.6% | -0.2% |
| O=C1c2ccccc2-c2oc(=O)c3ccccc3c21 | -19.9% | -1.5% | -6.05% | -17.2% | 2.2% | -15.9% |
| O=C1OC(=O)C2C1C1CCC2C1(c1ccccc1)c1ccccc1 (stereo unspecified) | 22.5% | -0.95% | 31.4% | -4.7% | -0.05% | -2.85% |
| O=C(O)C(CCc1ccccn1)c1ccccc1 (stereo unspecified) | -4.2% | -26.2% | -26.2% | -17.6% | -44.4% | -0.55% |
| N#Cc1c(O)c(C=O)c(=O)n2c1[nH]c1ccccc12 | -30.6% | -45.5% | -21.7% | -8.15% | 4.05% | -0.05% |
| O=C1c2cc(O)c(O)cc2O[C@H](c2ccc(O)c(O)c2)[C@H]1O | 2.15% | -35.1% | 11.8% | 16.2% | -8.7% | -46.7% |
| COC1c2ccccc2C=CN1c1ccc([N+](=O)[O-])cc1[N+](=O)[O-] (stereo unspecified) | 61.8% | 70.4% (active) | 69.2% | 27.4% | 59.1% | 71.2% (active) |
| O=C1OCC2Cc3ccccc3C(c3ccccc3)=C12 (stereo unspecified) | -3.85% | -6.3% | -1.3% | -31.5% | 11.3% | -1% |
| CNNCCCC(=O)NC(C)C | -5.7% | 6.65% | 9.25% | 2.75% | 7.8% | 7.85% |
| CCO/C=N\C1=C(C#N)SC2=N/C(=C\c3ccco3)C(=O)N21 | 6.1% | -19.2% | -7.4% | 5.65% | 0.45% | -17.3% |
| Cc1ccc(S(=O)(=O)N/N=C/c2oc(-c3ccncc3)c(-c3ccncc3)c2[N+](=O)[O-])cc1 | -1.15% | 10.8% | 17.4% | 27.8% | -11.5% | 17.1% |
| [O-]c1c[n+](CC[n+]2cc([O-])on2)no1 | 13.7% | -8.45% | -13.2% | 40.5% | -19.6% | -14.7% |
| Cc1ccc(Br)c([N+](=O)[O-])c1 | 5.1% | -4.75% | 2.1% | 5.85% | -0.2% | 1.75% |

| Structure (SMILES) | growth inhibition [1] | growth inhibition [2] | growth inhibition [3] | growth inhibition [4] | growth inhibition [5] | growth inhibition [6] |
| --- | --- | --- | --- | --- | --- | --- |
| CC(C)NC(=O)C(C(C)C)C(C)(C)C (stereo unspecified) | -2.95% | 5.25% | 1.35% | 12.1% | 9.2% | -2.15% |
| CCC(C)NC(=O)/C=C/C(=O)NC(C)CC (stereo unspecified) | 5.4% | -4.25% | -5.75% | -29.7% | 4.95% | 8.5% |
| Cc1ccc(CN2CCCCC2)o1 | 16.6% | 3.2% | 0.2% | 1.1% | 2.05% | 7.5% |
| O=C(O)c1ccc(OCC(=O)c2ccccc2)cc1 | 6.35% | 16.9% | -5.6% | -6.65% | 36.1% | 8.25% |
| O=c1cc(CCl)nc2c3ncn(C4OC(CO)C(O)C4O)c3ncn12 (stereo unspecified) | -11.8% | -16.5% | -0.25% | -5.95% | -8.15% | -0.55% |
| CC(C)c1cccc(C(C)C)c1NC(=O)OC1CCCCC1 | -11.7% | -22.8% | 8.2% | 20.2% | -1.6% | -2.85% |
| NC(C(=O)O)C(C(F)(F)F)C(F)(F)F (stereo unspecified) | 0.95% | -15.2% | 4.5% | 1.55% | -15.7% | 6.5% |
| O=C(Nc1cccc(O)c1)c1ccccc1Cl | 9.3% | -6% | -15.4% | -86.3% | -11.9% | -30.1% |
| Nc1c(-c2nc3ccccc3[nH]2)sc(=S)n1-c1ccccc1 | -6.4% | -21.4% | 1.75% | 2.2% | -4.2% | -17.9% |
| COC1OC(CS(=O)(=O)O)C(O)C(O)C1O (stereo unspecified) | -44.5% | -2.15% | -1.85% | -13.6% | -31.9% | -4.3% |
| CCCCCCOC(=O)c1ccccn1 | -5.85% | 1.7% | 0.15% | -91.6% | 17.6% | -26.6% |
| CC(Sc1ncnc2[nH]ncc12)C(N)=O (stereo unspecified) | -22.5% | -16.4% | -18.4% | -6.6% | 5% | 0.95% |
| COC(=O)C(C)(C)NC(=O)C(C)(C)NC(=O)C(CC(=O)OC(C)(C)C)NC(=O)OC(C)(C)C (stereo unspecified) (Boc-[ξD](OtBu)-[Aib]-[Aib]-OMe) | -29.3% | -16.1% | -21.1% | -7.4% | -18.4% | -28.7% |
| COC(=O)C(/C(=N\O)C(=O)Nc1cccc(Cl)c1C)c1cnc2ccccc2n1 (stereo unspecified) | 14.5% | -11.1% | 8.75% | 23.5% | -0.2% | 12.5% |
| Cc1ccc(S(=O)(=O)C/C(=N\Nc2ccc([N+](=O)[O-])cc2[N+](=O)[O-])c2ccccc2)cc1 | 38.4% | -9.45% | 17.6% | 12.4% | -0.25% | 18.7% |
| COc1ccc(Nc2cccc(Cl)c2)cc1 | 97% (active) | 98.2% (active) | 96.5% (active) | 95.9% (active) | 95.6% (active) | 97.8% (active) |
| NC(=O)c1cc2c(c3c1CCCC3)CCCC2 | 4.2% | -6.6% | -3.55% | -52% | -13.9% | -2.3% |
| CC1(COc2ccccc2)NC(=O)c2ccccc2O1 (stereo unspecified) | -5.85% | -13.4% | 10.6% | -46.2% | 0.85% | -6.25% |
| C/C(CC(=O)Nc1ccc(Cl)cc1)=N\NC(=O)C[n+]1ccccc1 | 1.35% | -17.6% | 11.2% | 16.6% | -12.5% | -8.6% |
| CC1(CC2(c3ccccc3)NC(=O)NC2=O)NC(=O)NC1=O (stereo unspecified) | -0.55% | -19.6% | 0.9% | 10.6% | 11.8% | 5.65% |
